The nature of experiment [1]: small molecules captured by biotinylated probe aFSTL3 – biochemical, small-molecule microarray, fluorescence 635/667, stem cell growth factor project, primary screen (AID 1064).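 Note: measures binding of the biotinylated anti-FSTL3 antibody to printed compounds.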 The following applies: higher = more signal.
Experiment [2] can be described thus: binders from COS7 lysate, DM2A8 probe, primary screen, torsin A project, cell lysate, small-molecule microarray, fluorescence 635/667 (AID 1065). The conditions noted are these: higher = more signal, COS7 lysate expressing mutant human TOR1A.
The nature of experiment [3]: small molecules captured by biotinylated probe aFGF2 – biochemical, small-molecule microarray, fluorescence 635/667, stem cell growth factor project, primary screen (AID 1067).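 Note: measures binding of biotinylated aFGF2 protein to printed compounds on slides; z-score merges feature fluorescence and signal-to-noise across triplicate slides.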 The following applies: higher = more signal.
Experiment [4] in a line: small molecules captured by biotinylated probe aFGF10 – biochemical, small-molecule microarray, fluorescence 635/667, stem cell growth factor project, primary screen (AID 1071).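 Note: score merges 667 nm spot intensity and signal to noise from triplicate slides.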 The conditions noted are these: higher = more signal.
Experiment [5] addresses Neurogenic locus notch homolog protein 2 (Homo sapiens) (UniProt Q04721). Briefly: small molecules binding Notch2 protein – biochemical, small-molecule microarray, 635 nm fluorescence, stem cell growth factors, primary screen (AID 1073). The following applies: higher = more signal.
For experiment [6], the target named is Pro-neuregulin-1, membrane-bound isoform (Homo sapiens) (UniProt Q02297). As to the kind of experiment: small molecules binding neuregulin-1 protein – biochemical, small-molecule microarray, fluorescence 635/667, psychiatric disease protein project, primary screen (AID 1075).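 Note: score combines 667 nm spot fluorescence with signal to noise.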 The conditions noted are these: NRG1 binding, 635 nm fluorescence, higher = more signal.

In experiment [7] the test system is Neuregulin-1 EGF-like domain. As to the kind of experiment: small molecules binding NRG1 EGF domain – biochemical, small-molecule microarray, 635 nm fluorescence, primary screen (AID 1081).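 Note: binding of the protein to compounds printed on small-molecule microarray slides.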 The conditions noted are these: higher = more signal.
Experiment [8] can be described thus: FRG1 expression reporter modulators in myotubes – cell-based, C2C12 myotubes, firefly/Renilla luciferase, luminescence, FRG1 inhibition for FSHD, primary screen (AID 1084). The conditions noted are these: FRG1 promoter luciferase, higher = more signal, called active from +8 up or from −8 down.
Experiment [9] can be described thus: small molecules captured by biotinylated probe aFST – biochemical, small-molecule microarray, fluorescence 635/667, stem cell growth factor project, primary screen (AID 1086).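 Note: score merges 667 nm fluorescence with signal-to-noise of each printed compound spot.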 The conditions noted are these: higher = more signal.
Experiment [10] is described as follows: binders of probe aHhip on microarray, primary screen, stem cell growth factor project, biochemical, small-molecule microarray, fluorescence 635/667 (AID 1087).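 Note: score merges spot fluorescence at 667nm with spot signal to noise ratio.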 The following applies: higher = more signal.
The test system of experiment [11] is PRMT1 (protein arginine N-methyltransferase 1). As to the kind of experiment: small molecules binding arginine methyltransferase PRMT1 – biochemical, small-molecule microarray, 635 nm fluorescence, primary screen (AID 1088).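 Note: binding of Prmt1 protein to compounds spotted on small-molecule microarray slides.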 The following applies: higher = more signal.
A short description of experiment [12]: growth effects on S. cerevisiae YJM789 – YJM789 clinical isolate, OD600, 24 h, basal, primary screen (AID 1089).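 Note: growth of clinical yeast isolate S. cerevisiae YJM 789 seeded 1000 cells per well; test concentration not given here.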 The conditions noted are these: higher = more signal, called active from +8 up or from −8 down.
Experiment [13] in a line: S. pombe growth modifiers, basal conditions – strain 972, OD600, 24 h, no modulator, primary screen (AID 1090).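 Note: basal condition with compound alone and no growth modifier present; test concentration not given here.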 The conditions noted are these: S. pombe 972 growth, higher = more signal, called active from +8 up or from −8 down.
The nature of experiment [14]: budding yeast growth modifiers under rapamycin – strain BY4716, OD600, 96 h, primary screen (AID 1091). Note: test concentration not given here. The conditions noted are these: S. cerevisiae BY4716 + rapamycin, higher = more signal, called active from +8 up or from −8 down.
Experiment [15] deals with Torsin-1A-interacting protein 2 (Homo sapiens) (UniProt Q8NFQ8). As to the kind of experiment: small molecules binding lysate-expressed LULL1 – cell lysate, human LULL1 lysate, 635/667 nm fluorescence, primary screen (AID 1092).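 Note: probe is lysate of COS7 cells overexpressing human LULL1; score merges per-feature 667 nm fluorescence with signal-to-noise.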 The conditions noted are these: small-molecule microarray, hLULL1 lysate binding, 635 nm fluorescence; higher = more signal.
A short description of experiment [16]: optical density change of DRC41 E. coli – strain DRC41, OD650, 24 h, E. coli filamentation project, primary screen (AID 1093).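 Note: MC1000 strain lacking acrAB efflux and sulA so SOS filamentation is blocked; test concentration not given here.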 The conditions noted are these: E. coli DRC41 growth, higher = more signal, called active from +8 up or from −8 down.
Experiment [17] is described as follows: probe aLefty2 binding to arrayed compounds – biochemical, biotinylated probe, 635/667 nm fluorescence, primary screen (AID 1094).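 Note: score merges spot fluorescence near 667 nm with spot signal-to-noise ratio.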 The conditions noted are these: small-molecule microarray, higher = more signal.
Experiment [18] deals with Noggin (protein binding on small-molecule microarray). As to the kind of experiment: small molecules binding Noggin protein – biochemical, 635/667 nm fluorescence, primary screen (AID 1095).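 Note: score merges 667 nm feature fluorescence with signal to noise over triplicate slides.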 The conditions noted are these: 635 nm fluorescence, higher = more signal.
The target of experiment [19] is Neurogenic locus notch homolog protein 3 (Homo sapiens) (UniProt Q9UM47). Briefly: small molecules binding NOTCH3 protein – biochemical, 635/667 nm fluorescence, primary screen (AID 1096). The following applies: small-molecule microarray, 635 nm fluorescence, higher = more signal.
Experiment [20] can be described thus: probe aEGFR binding to arrayed compounds – biochemical, biotinylated probe, 635/667 nm fluorescence, primary screen (AID 1097).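 Note: probe is a biotinylated anti-EGFR antibody binding compounds printed on slides; score combines fluorescence near 667 nm and signal to noise of each spot.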 The conditions noted are these: small-molecule microarray, higher = more signal.

Calls of active or inactive are those of the source.

Chain of Neurogenic locus notch homolog protein 3 (Homo sapiens) (Q9UM47 whole entry, looked up): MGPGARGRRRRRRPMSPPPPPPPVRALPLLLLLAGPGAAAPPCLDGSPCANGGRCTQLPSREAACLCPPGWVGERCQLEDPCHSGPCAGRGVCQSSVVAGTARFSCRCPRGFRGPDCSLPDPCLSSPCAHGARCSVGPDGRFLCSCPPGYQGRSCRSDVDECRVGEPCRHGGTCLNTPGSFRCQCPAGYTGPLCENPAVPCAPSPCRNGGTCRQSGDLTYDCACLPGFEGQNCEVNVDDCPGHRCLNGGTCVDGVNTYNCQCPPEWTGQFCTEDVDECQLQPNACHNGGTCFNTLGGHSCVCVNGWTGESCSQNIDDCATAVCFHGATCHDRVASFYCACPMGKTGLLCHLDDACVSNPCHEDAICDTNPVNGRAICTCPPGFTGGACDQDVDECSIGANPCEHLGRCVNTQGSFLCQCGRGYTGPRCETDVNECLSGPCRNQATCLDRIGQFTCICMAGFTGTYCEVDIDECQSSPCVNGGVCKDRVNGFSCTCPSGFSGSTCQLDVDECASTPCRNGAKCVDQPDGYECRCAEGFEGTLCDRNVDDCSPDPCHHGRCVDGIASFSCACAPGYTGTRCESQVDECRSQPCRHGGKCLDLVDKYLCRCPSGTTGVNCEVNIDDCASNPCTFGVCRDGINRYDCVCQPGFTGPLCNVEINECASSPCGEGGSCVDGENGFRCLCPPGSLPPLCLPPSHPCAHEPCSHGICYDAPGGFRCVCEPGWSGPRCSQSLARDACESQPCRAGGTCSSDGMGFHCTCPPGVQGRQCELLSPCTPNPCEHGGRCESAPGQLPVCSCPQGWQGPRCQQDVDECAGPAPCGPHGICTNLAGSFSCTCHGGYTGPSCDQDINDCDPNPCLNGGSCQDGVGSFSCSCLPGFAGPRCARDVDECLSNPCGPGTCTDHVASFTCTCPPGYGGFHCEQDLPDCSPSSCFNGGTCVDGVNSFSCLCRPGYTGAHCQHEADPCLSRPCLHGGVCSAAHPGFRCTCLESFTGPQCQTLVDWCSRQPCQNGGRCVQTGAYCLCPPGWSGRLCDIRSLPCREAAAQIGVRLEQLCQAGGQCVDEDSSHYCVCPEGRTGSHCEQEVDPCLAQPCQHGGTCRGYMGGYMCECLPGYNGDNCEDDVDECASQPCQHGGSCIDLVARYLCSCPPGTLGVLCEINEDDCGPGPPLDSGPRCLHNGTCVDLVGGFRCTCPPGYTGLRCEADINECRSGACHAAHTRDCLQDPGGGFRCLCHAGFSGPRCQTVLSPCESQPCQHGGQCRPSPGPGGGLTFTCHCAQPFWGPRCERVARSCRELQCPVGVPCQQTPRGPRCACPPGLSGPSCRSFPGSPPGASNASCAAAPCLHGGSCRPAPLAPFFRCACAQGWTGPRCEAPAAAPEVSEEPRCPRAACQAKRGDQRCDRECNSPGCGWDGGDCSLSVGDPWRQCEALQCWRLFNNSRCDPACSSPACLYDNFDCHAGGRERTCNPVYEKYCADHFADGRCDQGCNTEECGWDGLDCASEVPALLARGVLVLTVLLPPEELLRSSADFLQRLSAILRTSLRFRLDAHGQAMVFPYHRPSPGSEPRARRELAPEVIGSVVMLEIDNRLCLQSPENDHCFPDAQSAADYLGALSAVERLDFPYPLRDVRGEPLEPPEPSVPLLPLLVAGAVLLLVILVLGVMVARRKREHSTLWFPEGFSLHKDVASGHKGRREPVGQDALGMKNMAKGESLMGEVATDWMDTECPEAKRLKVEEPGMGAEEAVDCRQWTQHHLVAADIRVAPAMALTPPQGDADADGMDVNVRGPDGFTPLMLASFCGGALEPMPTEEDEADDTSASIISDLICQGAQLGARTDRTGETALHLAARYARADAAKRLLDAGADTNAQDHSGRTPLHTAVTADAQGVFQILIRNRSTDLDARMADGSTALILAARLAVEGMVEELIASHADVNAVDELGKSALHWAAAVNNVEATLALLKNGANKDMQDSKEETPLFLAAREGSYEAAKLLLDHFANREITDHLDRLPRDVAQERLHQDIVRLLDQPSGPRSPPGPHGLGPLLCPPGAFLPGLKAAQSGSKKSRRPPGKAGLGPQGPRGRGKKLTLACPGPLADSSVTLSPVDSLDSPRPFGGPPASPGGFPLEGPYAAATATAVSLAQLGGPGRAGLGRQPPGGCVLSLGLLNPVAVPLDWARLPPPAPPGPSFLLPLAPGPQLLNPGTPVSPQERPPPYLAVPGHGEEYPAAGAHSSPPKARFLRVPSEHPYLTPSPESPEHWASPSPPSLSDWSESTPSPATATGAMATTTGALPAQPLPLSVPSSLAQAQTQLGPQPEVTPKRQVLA
Chain of Pro-neuregulin-1, membrane-bound isoform (Homo sapiens) (Q02297 whole entry, looked up, canonical isoform): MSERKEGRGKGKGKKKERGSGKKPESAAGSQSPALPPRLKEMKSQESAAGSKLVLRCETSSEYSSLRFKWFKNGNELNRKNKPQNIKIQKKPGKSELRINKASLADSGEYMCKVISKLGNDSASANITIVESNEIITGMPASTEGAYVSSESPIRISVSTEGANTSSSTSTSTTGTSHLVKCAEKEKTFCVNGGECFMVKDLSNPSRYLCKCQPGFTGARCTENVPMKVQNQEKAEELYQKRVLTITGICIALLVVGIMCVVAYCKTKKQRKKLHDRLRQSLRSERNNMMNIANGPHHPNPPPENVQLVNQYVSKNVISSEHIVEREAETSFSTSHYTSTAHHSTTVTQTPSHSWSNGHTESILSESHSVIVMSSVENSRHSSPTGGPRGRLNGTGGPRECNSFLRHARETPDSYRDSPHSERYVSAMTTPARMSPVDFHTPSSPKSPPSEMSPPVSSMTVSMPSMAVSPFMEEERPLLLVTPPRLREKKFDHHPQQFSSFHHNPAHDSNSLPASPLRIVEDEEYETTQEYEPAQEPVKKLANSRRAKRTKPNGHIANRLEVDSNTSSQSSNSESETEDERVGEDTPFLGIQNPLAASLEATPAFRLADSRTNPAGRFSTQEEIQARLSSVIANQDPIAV
Chain of Torsin-1A-interacting protein 2 (Homo sapiens) (Q8NFQ8 whole entry, looked up): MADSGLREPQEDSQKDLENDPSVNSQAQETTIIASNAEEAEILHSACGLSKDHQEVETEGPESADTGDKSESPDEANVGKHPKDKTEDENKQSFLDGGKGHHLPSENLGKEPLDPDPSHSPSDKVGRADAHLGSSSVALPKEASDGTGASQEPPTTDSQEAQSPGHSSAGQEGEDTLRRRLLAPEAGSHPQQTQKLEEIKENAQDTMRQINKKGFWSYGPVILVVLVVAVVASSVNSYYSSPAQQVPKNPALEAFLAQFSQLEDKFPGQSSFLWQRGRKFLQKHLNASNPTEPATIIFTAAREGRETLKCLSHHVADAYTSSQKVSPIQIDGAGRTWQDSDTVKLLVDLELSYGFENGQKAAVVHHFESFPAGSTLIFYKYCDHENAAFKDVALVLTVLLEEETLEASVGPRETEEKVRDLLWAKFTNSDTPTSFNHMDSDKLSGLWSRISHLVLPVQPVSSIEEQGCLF

As for `CC(C)(C)OC(=O)CC[C@@]1(C(=O)NCc2ccccc2)N=C(c2ccc(OCCCO)cc2)O[C@@H]1c1ccccc1`, the composite z-score in [1] was found to be 0.844; in [2], 1.96; in experiment [3] it was 0.0096; in experiment [4], 0.0922; in [5], 1.24; in [6], 1.5. The composite z-score in [7] was 1.27; in experiment [9], 1.14; in experiment [10], -0.304; in experiment [11], 1.55; in experiment [15] it was 3.54; in [17], 0.0717. Besides, the values for the composite z-score in [18], in experiment [19] and in experiment [20] were -0.0633, 1.1 and 0.045, respectively. Further, the z-score is -2.49 (inactive) in [8]; -5.26 (inactive) in experiment [12]; -1.2 (inactive) in experiment [13]; 0.264 (inactive) in experiment [14]; 1.46 (inactive) in experiment [16].

In the case of `Cc1cc(C)c(C(O)C2C=CC3C(=O)N(C)C(=O)C3N2N2CCCCC2)c(C)c1` (stereo not given), the composite z-score was found to be 0.0308 in experiment [1]; 0.563 in [2]; 0.205 in experiment [3]; 1.02 in experiment [4]; 1.69 in experiment [5]; 0.918 in [6]. Further, the composite z-score in experiment [7] was 1.3; in experiment [9], 1.27; in experiment [10], -0.206; in experiment [11] it was 1.54; in [15], 2.99; in experiment [17], 0.433. The composite z-score was found to be 0.521 in experiment [18], 1.06 in [19] and 0.301 in experiment [20]. In addition, the z-score was 0.251 (inactive) in experiment [8]; -0.133 (inactive) in experiment [12]; 1.08 (inactive) in experiment [13]; -0.376 (inactive) in [14]; -0.587 (inactive) in experiment [16].

For `COC(=O)[C@@]1(Cc2ccccc2CN=[N+]=[N-])N=C(c2ccc(OCCCO)cc2)O[C@H]1c1ccccc1N=[N+]=[N-]`, the composite z-score in experiment [1] was 0.127; in experiment [2] it was -0.523; in [3], -0.0004; in [4], -0.259; in experiment [5] it was 0.167; in [6], 1.09. For the same compound, the composite z-score in experiment [7] is 1.13; in experiment [9], 0.19; in experiment [10], 0.0826; in experiment [11] it was 1.42; in experiment [15], 2.18; in experiment [17], -0.184. For the same compound, the composite z-score is 0.0678 in experiment [18], 0.698 in [19] and -0.0372 in experiment [20]. The z-score in experiment [8] is 1.17 (inactive); in experiment [12], 0.763 (inactive); in [13] it was 2.17 (inactive); in [14] it was 36 (active); in [16], 0.0738 (inactive).

Regarding `O=C1O[C@H](c2ccccc2)[C@H](c2ccccc2)N2[C@H]1[C@@H](C(=O)NC[C@H](O)c1ccccc1)[C@]1(C(=O)Nc3ccc(C#CC4=CCCCC4)cc31)[C@H]2c1ccc(OCCO)cc1`, the composite z-score is 0.0854 in [1]; 0.21 in [2]; -0.0579 in [3]; 0.423 in experiment [4]; 1.04 in experiment [5]; 0.413 in [6]. Moreover, the composite z-score in [7] is 1.02; in experiment [9], 0.681; in experiment [10] it was 0.136; in experiment [11] it was 1.55; in experiment [15] it was 1.85; in [17], -0.104. Moreover, the composite z-score in [18] is 0.691; in experiment [19], 1.11; in [20], -0.0494. Further, the z-score in experiment [8] was 0.315 (inactive); in [12] it was 2.99 (inactive); in [13] it was 1.64 (inactive); in experiment [14] it was 4.01 (inactive); in experiment [16] it was -0.422 (inactive).

Take `CCN1C(C)=C(C(=O)OC)[C@@H](c2ccccc2)N2C(=O)[C@](O)(C(=O)OC)[C@@H](c3ccccc3)C(C(=O)c3ccccc3)=C12`: the composite z-score is -0.14 in experiment [1]; 0.36 in experiment [2]; -0.0493 in [3]; 0.671 in [4]; 0.442 in experiment [5]; 0.607 in experiment [6]. For the same compound, the composite z-score was 0.708 in experiment [7]; 0.0486 in experiment [9]; 0.141 in [10]; 0.481 in experiment [11]; 1.41 in experiment [15]; -0.132 in [17]. Further, the composite z-score worked out at 0.416 in experiment [18], 0.685 in experiment [19] and 0.0255 in experiment [20]. In addition, the z-score in experiment [8] is -4.12 (inactive); in experiment [12], -0.59 (inactive); in experiment [13], -4.98 (inactive); in [14] it was -0.714 (inactive); in experiment [16], 1.43 (inactive).

For the origin of these results see PubChem BioAssay.
